Compound activity from PubChem.
697 NFkB inh: inhibitors of the PMA/ionomycin-induced NF-kB reporter in 697 B cells | 697 B-cell NF-kB luciferase reporter, 16 h | inhibition, % at 4 µM | 0.33% of 330,000 active | AID 435022; in the data active = inhibition above about 35%
KLF5 inhibitor: suppresses KLF5 promoter-driven expression; DLD-1 KLF5 promoter-luciferase reporter, luminescence; inhibition, % at 5 µM; 0.23% of 290,000 active;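 active = inhibition above a per-plate limit of that plate's mean compound inhibition plus 3 SD, cut at about 60% in these data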;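 also: 0% = DMSO wells and 100% = LY294002 at 200 µM; higher means less KLF5 promoter-driven luciferase light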
Gli-Sufu antag: blocks Gli-Sufu signaling in a luciferase reporter; Sufu-KO-LIGHT fibroblasts, Gli luciferase reporter luminescence; inhibition, % at 5 µM; 0.74% of 340,000 active;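 active = inhibition above about 55%, limit read from the data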;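 also: 0% = DMSO-treated cells and 100% = wells with medium but no cells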
Jurkat NFkB inh: lowers PMA/ionomycin-induced NF-kB signal in Jurkat cells; 0.53% of 330,000 active; PMA/ionomycin-induced NF-kB luciferase reporter, luminescence; inhibition, % at 4 µM; AID 435003; in the data active = inhibition above about 50%
Mdm2-MdmX inh: human Mdm2/MdmX binding inhibition; O15151+Q00987; 3% of 330,000 active; SaOS-2 split-luciferase Mdm2/MdmX complementation, luminescence; inhibition, % at 8 µM;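 active = inhibition of at least 50% at 8 µM in the primary screen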
aSyn UTR inh: MLPCN primary screen, SNCA 5' untranslated region. inhibition, % (tested at 7.5 µM). 0.82% of 300,000 active. alpha-synuclein 5'UTR reporter, inhibitor activity; in the data active = inhibition above about 60%; inconclusive = no clear call, values can overlap the other calls;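 also: H4 neuroglioblastoma cells stably carrying SNCA 5'UTR luciferase fusion; 0% = DMSO wells and 100% = positive control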
Mdm2 MdmX conf: human Mdm2/MdmX binding inhibition, confirmed | shares compounds with Mdm2-MdmX inh | luminescent assay | inhibition, % at 8 µM | 55% of 10,000 active; in the data active = inhibition above about 40%
Full FLuc ctr: full-length luciferase inhibition in Mdm2/MdmX counter-screen; shares compounds with Mdm2-MdmX inh; SaOS-2 full-length luciferase counterscreen, luminescence; inhibition, % at 8 µM; 77% of 6,200 active; AID 504607;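 active = mean inhibition at 8 µM reaching about 37%, which flags the compound as non-specific, limit read from the data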;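 also: p53-null SaOS-2 cells with luciferase driven by a doxycycline-inducible promoter; compound on cells about two nights before reading with doxycycline added after day one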
* marks the source's active call; other numbers are inactive results; u = inconclusive; x = no result shown. Rows were chosen to be rich in hits. Some 4.1% of all compounds tested hit in one or more screens of this group.

SMILES	697 NFkB inh	KLF5 inhibitor	Gli-Sufu antag	Jurkat NFkB inh	Mdm2-MdmX inh	aSyn UTR inh	Mdm2 MdmX conf	Full FLuc ctr
COc1cc(C(=O)O/N=C2\C=CC(=O)C=C2C)cc(OC)c1OC	4	-30	3	7	29	12	x	x
NC(=S)N/N=C/c1ccccc1OCc1cccc(Cl)c1	9	-8	7	1	52*	27	24	x
COc1ccc(-c2sc3cc4c(cc3c2C#CC2(N)CCCCC2)OCO4)cc1	-30	x	-46	2	79*	x	30	x
C=CC[C@@H](CC(=O)N[C@H](CO)Cc1ccccc1)C(=O)NC[C@H](OC(=O)[C@@H](CC=C)Cc1ccc(F)cc1)c1ccccc1	6	x	12	-1	59*	x	55*	62*
CCCCn1c(=N)n(CC(=O)c2ccc(Br)s2)c2ccccc21	-12	10	8	12	97*	-13	59*	53*
CCN(CC)c1ccc(S(=O)(=O)N2CCOCC2)cc1NC(=O)c1cc(=O)c2ccccc2o1	6	-24	11	4	51*	20	23	x
COc1ccc(C(=O)NCc2nnc(SCC(=O)N3CCc4ccccc43)n2Cc2ccccc2)cc1	5	-37	2	2	-14	27	x	x
COc1cc(C(=O)N2C(=O)CCC2=O)cc(OC)c1OC	-4	-10	-3	-2	-8	6	x	x
CC[C@@H](C(=O)[C@@H](C)[C@@H](O)[C@H](C)CCc1ccc(C)c(O)c1C(=O)O)[C@H]1O[C@](CC)([C@H]2CC[C@](O)(CC)[C@H](C)O2)C[C@@H]1C	-103	32	82*	22	100*	100*	71*	35
CCC(C)n1c(SCC(=O)Nc2cc(C)on2)nc2ccccc2c1=O (stereo not given)	-23	-31	4	26	28	-28	x	x
COc1ccc(C(=O)C(/C=N/O)=N/Nc2ccc(F)cc2)cc1	-28	-14	-10	0	14	-52	x	x
CCOC(=O)c1cc(-c2ccccc2)sc1NC(=O)CN1C(=O)c2ccccc2C1=O	18	-7	3	-4	-2	-7	x	x
O=C(Nc1ccc(O)c(-c2nc3ccccc3s2)c1)C1=COCCO1	-3	-6	-2	11	-8	-78	x	x
CC(C)Cn1c(N)c(C(=O)COC(=O)c2cc(C(F)(F)F)nc3c(C(F)(F)F)cccc23)c(=O)n(C)c1=O	-2	-16	x	10	88*	6	5	x
Nn1c(-c2cccs2)nc2sc3c(c2c1=O)CCCC3	-163	-18	-5	-136	-130	-149	x	x
Cc1cc(NC(=O)c2cc(-c3ccccn3)nc3c(Cl)cccc23)no1	-37	0	-1	26	23	16	x	x
Fc1ccc(NC(=S)N/N=C/c2ccc(F)c(F)c2)cc1	-15	-112	-12	-5	-11	-65	x	x
Cc1ccc(-c2nn3c(C)nnc3c3ccccc23)cc1S(=O)(=O)N(C)CCO	28	-42	37	-19	53*	-9	13	x
Cc1[nH]c2ccccc2c1/C=N/NC(=O)C1CC1(c1ccccc1)c1ccccc1 (stereo not given)	-8	-7	1	-3	65*	-7	48*	89*
O=C(OC1CCOC1=O)c1cc(S(=O)(=O)N2CCOCC2)c(Cl)cc1Cl (stereo not given)	16	x	-5	-6	3	x	x	x
Cn1c(=O)[nH]c(=O)c2c1nc(SCC(N)=O)n2Cc1cccc(Br)c1	33	-3	26	-1	63*	-6	32	x
COc1ccc(C[C@H]2CN3C(=NC[C@@H]3Cc3ccc(O)cc3)N2CCNC(=O)c2ccc(C)c(Br)c2)cc1	-7	-19	31	28	53*	1	26	x
CC(C)c1onc(C(=O)N2CCN(C(c3ccccc3)c3ccccc3)CC2)c1[N+](=O)[O-]	0	-3	49	-3	74*	-11	94*	64*
COC(=O)c1cnn(-c2ccccc2)c1/C=N/NC(=S)Nc1ccc(Cl)cc1	-57	-28	-1	2	52*	-15	54*	54*
CN(C)N1C(N)=C(C#N)C(c2cccc3ccccc23)C2=C1CC(c1ccccc1)CC2=O (stereo not given)	-23	-23	12	22	64*	42	63*	42*
SMILES	697 NFkB inh	KLF5 inhibitor	Gli-Sufu antag	Jurkat NFkB inh	Mdm2-MdmX inh	aSyn UTR inh	Mdm2 MdmX conf	Full FLuc ctr
Cc1cccc(S(=O)(=O)NCCNS(=O)(=O)c2cccc(C)c2)c1	6	-5	-6	-10	-24	12	x	x
CC1(C)CC(NC(=O)C2CCN(S(=O)(=O)c3ccccc3C(F)(F)F)CC2)CC(C)(C)N1	3	2	9	-22	-4	5	x	x
CN1CCN(C(=O)c2ccccc2N(Cc2ccccc2)S(C)(=O)=O)CC1	1	-59	-11	-2	15	4	x	x
O=C1C=CC(=O)N1	-22	x	10	-16	2	x	x	x
O=C(c1cccc(C(F)(F)F)c1)N1CCN(CCc2ccccc2)CC1	4	0	9	-6	1	-18	x	x
CCOC(=O)N1CCN(C(=O)c2ccc(SC)cc2OC)CC1	11	-25	-8	3	14	-1	x	x
Cc1ccc(NC(=O)CSC2=C(C#N)C(c3ccco3)C3=C(CC(C)(C)CC3=O)N2)cc1 (stereo not given)	13	-5	11	-12	51*	22	20	x
NC(=O)c1cccc(-c2cnc(N)c(C(=O)c3cccnc3)n2)c1	x	x	-10	x	x	x	x	x
Cc1ccc(S(=O)(=O)N2CCC(C(=O)NNC(=O)c3ccccc3O)CC2)cc1	25	x	0	15	11	-2	x	x
CCCC(=O)N1c2ccccc2C(N(C(C)=O)c2ccccc2)CC1C (stereo not given)	24	3	20	-3	2	14	x	x
Cc1ccc(C)c(OCC(=O)Nc2ccc(S(=O)(=O)Nc3onc(C)c3C)cc2)c1	11	-8	24	1	17	-5	x	x
Cc1c(NC(=O)C(C)OC(=O)c2cc(Cl)ccc2O)c(=O)n(-c2ccccc2)n1C (stereo not given)	18	-16	0	2	1	-7	x	x
CSc1c(CC(=O)Nc2ccccc2)n(C)c2ccccc12	-124	29	4	-26	50*	50	-35	x
CC(NC(=O)COC(=O)C1CCN(c2ccc(C(F)(F)F)cn2)CC1)c1ccc(F)cc1 (stereo not given)	18	x	-2	-5	8	x	x	x
COCCCN1CN(S(=O)(=O)c2ccc(C)cc2C)c2nc3ccccc3nc21	-1	-22	-13	1	-5	2	x	x
Fc1ccc(-n2cc(-c3ccccc3)c3c(N4CCOCC4)ncnc32)cc1	-34	6	x	34	63*	2	59*	67*
